Screening data from PubChem BioAssay.
C-LANA FP = inhibitors of KSHV LANA C-terminal domain DNA binding | MBP-C-LANA/FAM-LBS DNA binding, fluorescence polarization | inhibition, % at 9 µM | hit rate 0.078% among 340,000;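 active means highest replicate inhibition at or above 60% at 9 µM, even if other replicates fall short; inactive means all replicates below 60% inhibition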;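 further: 0% = neutral control wells and 100% = 4 µM acridine orange control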
IDE cell activ = IDE (human) activation, cell-based; P14735; HEK cells, FAbeta-B cleavage, fluorescence polarization; 0% vehicle, 100% cell-free pure enzyme wells; activation, % at 5.96 µM; hit rate 0.073% among 340,000;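 active means activation above the mean of all tested compounds plus 3 SD, set per screening campaign, cut at about 17% in these data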
Keap1 Nrf2 FP = Keap1-Nrf2 (human) interaction inhibition; Q14145; Keap1 Kelch-Nrf2 peptide fluorescence polarization, 1536-well; inhibition, % at 9.4 µM; hit rate 0.15% among 340,000; AID 504523; in the data active means inhibition above about 12%;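 further: human Keap1 Kelch domain with fluorescein labeled Nrf2 9mer peptide probe; 0% = neutral control wells and 100% = peptide positive control; higher means more block of Keap1 binding to Nrf2 peptide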
Target sequence (Q14145 whole entry, looked up, the tested form may be a part): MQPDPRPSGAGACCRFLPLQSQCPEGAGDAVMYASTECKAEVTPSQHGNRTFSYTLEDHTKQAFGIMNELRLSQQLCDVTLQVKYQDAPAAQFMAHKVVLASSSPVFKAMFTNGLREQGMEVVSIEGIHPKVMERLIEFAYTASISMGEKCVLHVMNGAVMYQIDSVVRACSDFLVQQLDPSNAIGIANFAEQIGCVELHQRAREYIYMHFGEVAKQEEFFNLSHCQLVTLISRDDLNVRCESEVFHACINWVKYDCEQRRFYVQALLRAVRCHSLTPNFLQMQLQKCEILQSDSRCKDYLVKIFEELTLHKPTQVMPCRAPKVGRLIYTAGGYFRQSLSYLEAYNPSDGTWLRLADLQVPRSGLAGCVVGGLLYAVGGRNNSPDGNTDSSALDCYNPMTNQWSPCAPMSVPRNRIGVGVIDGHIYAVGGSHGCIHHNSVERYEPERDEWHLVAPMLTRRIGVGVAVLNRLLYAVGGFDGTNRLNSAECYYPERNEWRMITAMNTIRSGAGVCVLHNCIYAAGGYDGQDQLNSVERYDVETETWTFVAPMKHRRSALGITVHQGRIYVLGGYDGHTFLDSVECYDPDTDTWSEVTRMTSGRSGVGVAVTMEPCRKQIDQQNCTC
IDE inh = inhibits human insulin-degrading enzyme in HEK cells. P14735. FAbetaB cleavage, fluorescence polarization. inhibition, % at 5.59 µM. hit rate 0.41% among 320,000. AID 434962;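 active means percent inhibition above the average of all tested compounds plus 3 SD, set per screening campaign, cut at about 16% in these data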;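 further: IDE supplied by intact live HEK cells; FP after avidin binding of uncleaved biotin substrate so inhibition keeps polarization high; 0% = DMSO wells and 100% = 60 µM reference IDE inhibitor Ii1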
RTF Ca sens inh = cardiac RTF calcium desensitization. P19429+P45379. IANBD-labeled cardiac RTF, Ca2+ fluorescence. inhibition, % at 7.15 µM. hit rate 0.12% among 340,000. AID 493244;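 active means inhibition above the mean inhibition of all tested compounds plus 3 SD, cut at about 17% in these data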;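 further: assay run at fixed EC70 calcium of 1.6 mM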
RTF Ca sens act = cardiac RTF calcium sensitization; P19429+P45379; IANBD-labeled TnC RTF fluorescence at EC20 calcium; 0% EC20 calcium, 100% full calcium; activation, % at 7.2 µM; hit rate 0.24% among 340,000;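 active means activation above the mean over all tested compounds plus 3 SD, cut at about 30% in these data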;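 further: rise in fluorescence read as greater calcium sensitivity of cardiac thin filaments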
Keap1 Kelch bind = binders of human Keap1 Kelch domain; shares compounds with Keap1 Nrf2 FP; Keap1 Kelch thermal shift, delta Tm; stronger effect = higher value; max delta Tm, degrees C; hit rate 8% among 400; AID 651823; in the data active means max delta Tm above about 0.48 degrees C
Sypro dye melt = counter-screen for Keap1 thermal shift hits: dye-only artifacts; shares compounds with Keap1 Nrf2 FP; Sypro Orange dye-only thermal melt, no protein, delta Tm; top dose 26 µM; delta Tm, degrees C (no concentration beside the values); 140 tested, under 10 active; AID 651858;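 active means at highest dose tested, delta Tm positive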
* = called active by the depositor; / = no result given. Shown are actives, neighbours in structure and some others; about 0.81% of the full set was active somewhere.

SMILES	C-LANA FP	IDE cell activ	Keap1 Nrf2 FP	IDE inh	RTF Ca sens inh	RTF Ca sens act	Keap1 Kelch bind	others
CCN(CC)c1ccc(C2Nc3cccc4cccc(c34)N2)cc1	24.9	5.3	26.4*	-3.5	-4.2	-0.2	-0.02
CCOc1ccc(OCCCC(=O)N(CC)CC(=O)Nc2c(F)cccc2F)cc1	22.8	1.7	35.8*	-2.3	-11.8	1.1	-0.15	Sypro dye melt=-26.8
CCCc1cc(NC(=O)COC(=O)c2nccnc2N)n(-c2ccccc2)n1	25.7	3.8	57.3*	-6.4	-3.0	4.8	-0.08
O=c1c2ccccc2nc(SCc2ccc([N+](=O)[O-])cc2)n1-c1ccccc1	0.7	7.7	-0.3	-2.7	-2.4	-1.0	/
CCOC(=O)N1CCN(Cc2ccccc2Cl)CC1	-2.2	-7.7	14.5*	-1.7	-6.3	2.4	-0.17
CCOC(=O)N1CCN(Cc2ccccc2F)CC1	-0.2	1.8	-0.4	-0.7	-1.1	-0.3	/
O=[N+]([O-])c1cc(C(F)(F)F)ccc1NC1CCN(Cc2ccccc2)CC1	28.6	/	43.2*	-2.1	/	/	-0.06	Sypro dye melt=-21.6
CCN1CCN(c2cc(N3CCN(C(=O)c4ccco4)CC3)c3c4c(onc24)-c2ccccc2C3=O)CC1	-23.5	1.4	-24.1	4.5	3.2	1.6	/
Cc1ccc(NC(=O)CN2C(=O)NC3(CCCCCC3)C2=O)cc1Cl	-0.5	1.1	19.7*	5.3	-13.2	0.0	-0.03
CC(=O)c1ccc(NC(=O)Cn2cnc(S(=O)(=O)N3CCC(C)CC3)c2)cc1	-1.6	-2.5	5.0	9.8	-6.0	7.4	/
CC1CCCC(NC(=O)C2N(CCCN3CCCC3)C(=O)C3C(C(=O)Nc4cccc(Cl)c4)C4C=CC32O4)C1C (stereo not drawn)	0.5	4.9	3.9	0.7	-3.2	2.1	/
CCN(CC)c1ccc(C2NC(=O)c3ccccc3N2)cc1 (stereo not drawn)	-0.4	0.2	-0.5	/	0.9	-4.9	/
Cc1cc(C)c2nc3sc(C(=O)N4CCOCC4)c(N)c3cc2c1	-1.1	-3.1	13.7*	2.4	-6.5	-1.4	-0.17
CCN(CC(=O)Nc1c(F)cccc1F)C(=O)c1nc2nccc(C)n2n1	-1.3	1.1	4.8	-0.6	-2.0	1.9	/
O=C(COC(=O)c1ccc(F)c(S(=O)(=O)N2CCOCC2)c1)Nc1ccc2c(c1)OCO2	-0.3	-0.3	-4.2	/	4.4	-0.5	/
NC(=O)COc1ccc(NC(=O)CC23CC4CC(CC(C4)C2)C3)cc1	0.6	-1.0	22.3*	2.2	-3.5	0.5	-0.09
COc1cccc(/C=N/n2c(N)c(S(=O)(=O)c3cccs3)c3nc4ccccc4nc32)c1	-1.1	10.3	-3.5	3.0	-2.6	2.2	/
Cc1c2ccccc2nc2ccccc12	1.9	3.0	-0.5	1.1	-6.5	-0.3	/
C/C(=N\NC(=O)Cn1cc([N+](=O)[O-])cn1)c1ccco1	-1.2	-3.9	-2.0	-0.1	-1.6	8.9	/
N#C/C(=C\c1cccnc1)c1nc2c(s1)CCCC2	2.9	4.0	0.0	9.0	1.1	4.1	/
CC1=C(SCc2ccccc2)C(=O)c2ccccc2C1=O	2.4	-12.1	-5.3	/	0.5	-7.0	/
NC(=O)c1sc2nc3c(c(-c4ccco4)c2c1N)CCC3	0.5	-7.5	-1.4	1.3	4.0	-7.4	/
c1ccc2c(c1)CCCN2Cc1nnnn1CC1CCCO1 (stereo not drawn)	30.6	2.2	20.2*	-3.9	-64.0	37.1*	-0.19
COC(=O)c1c(C)oc2ccc(N(C(C)=O)S(=O)(=O)c3ccccc3)cc12	/	0.4	-2.6	7.9	1.9	-0.9	/
Cc1ccccc1OCC(O)CNC1CCC(NCC(O)COc2ccccc2C)CC1 (stereo not drawn)	-3.2	1.8	0.2	4.2	2.3	-5.0	/
SMILES	C-LANA FP	IDE cell activ	Keap1 Nrf2 FP	IDE inh	RTF Ca sens inh	RTF Ca sens act	Keap1 Kelch bind	others
N#Cc1c(SCC(=O)Nc2nncs2)sc2c(O)cc(=O)[nH]c12	19.6	4.5	20.7*	3.0	-12.4	-5.0	0.19	Sypro dye melt=-32.5
COc1ccc(C(=O)c2ccsc2N)cc1	57.3	-0.8	14.1*	3.9	-48.9	64.7*	-0.04
Cc1cc[n+](-c2[nH]c(=O)sc2/C=N/N=C(\[O-])c2ccccc2)cc1C	61.9*	-0.4	42.7*	/	-60.4	55.0*	-0.04
O=C(NCCN1CCOCC1)c1cccc2c1C(=O)c1ccc(N3CCCC3)cc1S2(=O)=O	-5.1	-4.4	-32.7	8.7	-25.1	14.6	/
COc1ccc(Br)cc1CNCC1CCCO1 (stereo not drawn)	18.9	6.3	35.7*	4.2	0.2	-2.8	-0.18
CCN1CCN(c2ccc(S(=O)(=O)N3CCCCC3)cc2NC(=O)c2sccc2C)CC1	0.4	2.2	0.2	6.4	7.5	-4.7	/
O=C1CCCC2=C1C(c1cccs1)Nc1ccccc1N2 (stereo not drawn)	0.8	3.8	3.3	1.2	-11.5	-2.4	/
CCOc1ccc(NC(=O)COC(=O)CCN2C(=O)C3CC=CCC3C2=O)cc1OCC (stereo not drawn)	22.0	3.1	45.3*	2.1	-13.4	16.8	0.15
O=C(O)c1[nH]c2ccccc2c1C(c1ccccc1)c1c(C(=O)O)[nH]c2ccccc12	0.1	-1.5	1.3	4.9	-2.0	-10.3	/
C#CCOCCOCCOCCNc1nc(N2CCN(C(=O)CCCCCCCCCCNC(=O)[C@H]([C@@H](C)CC)n3cc(CCCCN=C(N)N)nn3)CC2)nc(N2CCN(C(=O)CCCCCCCCCCNC(=O)[C@H]([C@@H](C)CC)n3cc(CCCCN=C(N)N)nn3)CC2)n1	/	/	/	-6.9	/	/	/
CN1C(=O)c2cccc3c(S(N)(=O)=O)ccc1c23	19.1	4.8	29.0*	3.4	-1.9	5.3	-0.09
Cc1nc(NS(=O)(=O)c2ccccc2)sc1NC(=O)OCCN(C)C	32.8	-3.9	27.1*	-1.5	-18.3	2.2	-0.05
COc1ccc(C(=O)c2ccc(CC#N)s2)cc1	1.2	1.4	-5.1	-3.5	-8.0	5.2	/
O=C(Nn1cnnc1)c1ccc(Cl)c(Cl)c1	11.7	-0.2	21.6*	0.0	-10.4	6.4	-0.05
CCc1cc(C(=O)c2ccc(OC)cc2)c(N)s1	10.4	/	25.9*	-2.1	/	/	-0.18
O=C(O)CN1C(=O)/C(=C\C(Br)=C\c2ccccc2)SC1=S	3.1	-2.1	-0.8	3.6	-5.0	-3.1	/
O=C(NCc1ccco1)Nc1cccc(-c2ccccc2)c1	0.0	4.8	-3.2	/	-2.6	0.8	/
Cc1cc(C)c(NC(=O)CSc2nnc(CNC(=O)c3ccco3)o2)c(C)c1	-1.2	2.8	3.1	-0.7	-0.3	3.1	/
Cc1cc(C)c(C)c(S(=O)(=O)Nc2cccc(S(=O)(=O)Nc3ccccc3C(=O)O)c2)c1C	0.4	4.9	13.9*	9.7	4.6	-6.8	0.58*
Cc1ccc(C(=O)N/C(=C\c2ccc(-c3ccccc3[N+](=O)[O-])o2)C(=O)NCCCN(C)C)cc1	32.3	0.9	13.9*	10.3	-11.6	11.4	0.02
